According to PubChem BioAssay AID1159580 (chemical genetic matrix, 2015):
Values joined by “and” are separate entries in the source; they are usually repeats but may differ in a detail not shown here. Equal entries are not always repeated. Screen size: about 5,500 compounds; about 2,000 (36%) were called active. Another 18% or so got no clear call; they are omitted. Cut-off read from the data, not from the text of the source: active = normalized growth mostly below about 0.91 (no sharp cut-off); inconclusive = no clear call, values can overlap the other calls; inactive = mostly above about 0.92. The list shows a part of the results.

Assay: chemical genetic growth profiling, strain panel (AID 1159580);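 note: tested at 20 µM; growth read once vehicle control cultures reached saturation at 30 °C; 1 = growth at the plate median or of vehicle wells; lower values mean less growth of the strain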
Details: S. cerevisiae deletion strains, growth OD

Measured: normalized growth

NC(N)=N/N=C/c1c(Cl)cccc1Cl
active: locus YAL021C, strain ccr4, stronger effect = lower value 0.887 | locus YNL248C, strain rpa49, stronger effect = lower value 0.884
inactive: locus YAL026C, strain drs2, stronger effect = lower value 0.976 | locus YAL030W, strain snc1, stronger effect = lower value 0.981 | locus YBL061C, strain skt5, stronger effect = lower value 0.986 | locus YBR009C, strain hhf1, stronger effect = lower value 0.941 | locus YBR021W, strain FUR4, stronger effect = lower value 1.01 | locus YBR023C, strain chs3, stronger effect = lower value 0.968 | locus YBR171W, strain sec66, stronger effect = lower value 0.982 | locus YBR229C, strain ROT2, stronger effect = lower value 1.02 | locus YBR231C, strain swc5, stronger effect = lower value 0.984 | locus YBR279W, strain paf1, stronger effect = lower value 0.975 | locus YCL011C, strain gbp2, stronger effect = lower value 0.963 | locus YCL016C, strain dcc1, stronger effect = lower value 0.954 | locus YCL029C, strain bik1, stronger effect = lower value 1.01 | locus YCL069W, strain vba3, stronger effect = lower value 0.973 | locus YCR088W, strain abp1, stronger effect = lower value 0.973 | locus YDL005C, strain med2, stronger effect = lower value 0.972 | locus YDL035C, strain GPR1, stronger effect = lower value 1.02 | locus YDL040C, strain nat1, stronger effect = lower value 0.982 | locus YDL074C, strain BRE1, stronger effect = lower value 1.02 | locus YDL101C, strain DUN1, stronger effect = lower value 1.01 | locus YDL134C, strain PPH21, stronger effect = lower value 1.02 | locus YDL185W, strain tfp1, stronger effect = lower value 1.02 | locus YDL192W, strain arf1, stronger effect = lower value 1.03 | locus YDR001C, strain nth1, stronger effect = lower value 0.972 | locus YDR069C, strain doa4, stronger effect = lower value 0.968 | locus YDR101C, strain arx1, stronger effect = lower value 1.01 | locus YDR137W, strain rgp1, stronger effect = lower value 0.922 | locus YDR159W, strain sac3, stronger effect = lower value 0.919 | locus YDR162C, strain NBP2, stronger effect = lower value 1.02 | locus YDR195W, strain ref2 0.97 | locus YDR297W, strain sur2, stronger effect = lower value 0.978 | locus YDR318W, strain mcm21, stronger effect = lower value 1.01 | locus YDR334W, strain swr1, stronger effect = lower value 0.977 | locus YDR335W, strain msn5, stronger effect = lower value 0.976 | locus YDR388W, stronger effect = lower value 1.01 | locus YDR392W, strain spt3, stronger effect = lower value 0.916 | locus YDR502C, strain sam2, stronger effect = lower value 1.03 | locus YEL003W, strain gim4, stronger effect = lower value 0.963 | locus YEL037C, strain rad23, stronger effect = lower value 0.984 | locus YEL061C, strain CIN8 (second series), stronger effect = lower value 0.972 | locus YEL061C, strain CIN8, stronger effect = lower value 1.01 | locus YER015W, strain faa2, stronger effect = lower value 0.992 | locus YER016W, strain bim1, stronger effect = lower value 0.938 | locus YER110C, stronger effect = lower value 1.02 | locus YER111C, strain swi4, stronger effect = lower value 0.963 | locus YER155C, strain BEM2 (second series), stronger effect = lower value 0.989 | locus YER155C, strain BEM2, stronger effect = lower value 1 | locus YER167W, strain BCK2, stronger effect = lower value 1 | locus YFR010W, strain ubp6, stronger effect = lower value 0.988 | locus YGL078C, strain dbp3, stronger effect = lower value 1.03 | locus YGL086W, strain mad1, stronger effect = lower value 1.01 | locus YGL167C, strain pmr1, stronger effect = lower value 0.981 | locus YGL173C, strain kem1, stronger effect = lower value 0.977 | locus YGL227W, strain vid30, stronger effect = lower value 0.964 | locus YGL240W, strain doc1, stronger effect = lower value 0.986 | locus YGL248W, strain PDE1, stronger effect = lower value 1.01 | locus YGL253W, strain hxk2, stronger effect = lower value 0.96 | locus YGR135W, strain pre9, stronger effect = lower value 1.03 | locus YGR252W, strain gcn5, stronger effect = lower value 1.03 | locus YHR013C, strain ard1, stronger effect = lower value 0.889 | locus YHR027C, strain rpn1, stronger effect = lower value 0.967 | locus YHR030C, strain SLT2, stronger effect = lower value 1 and 0.981 | locus YHR079C, strain IRE1 (second series), stronger effect = lower value 1 | locus YHR079C, strain IRE1, stronger effect = lower value 0.987 | locus YHR094C, strain hxt1, stronger effect = lower value 1.01 | locus YHR129C, strain ARP1, stronger effect = lower value 1.01 | locus YHR142W, strain chs7, stronger effect = lower value 0.978 | locus YHR200W, strain rpn10, stronger effect = lower value 1.03 | locus YIL066C, strain RNR3, stronger effect = lower value 1.02 | locus YIL073C, strain SPO22, stronger effect = lower value 1.04 | locus YIL125W, strain kgd1, stronger effect = lower value 1.01 | locus YIR030C, strain dcg1, stronger effect = lower value 1.01 | locus YJL092W, strain hpr5, stronger effect = lower value 0.978 | locus YJL095W, strain BCK1 (second series), stronger effect = lower value 0.982 | locus YJL095W, strain BCK1, stronger effect = lower value 1 and 0.981 | locus YJL115W, strain asf1, stronger effect = lower value 0.964 | locus YJL129C, strain trk1, stronger effect = lower value 1.03 | locus YJL134W, strain LCB3, stronger effect = lower value 1 | locus YJL154C, strain vps35, stronger effect = lower value 0.969 | locus YJL164C, strain tpk1, stronger effect = lower value 0.931 | locus YJL166W, strain qcr8, stronger effect = lower value 0.996 | locus YJL168C, strain set2, stronger effect = lower value 1.01 | locus YJL187C, strain SWE1 (second series), stronger effect = lower value 1.02 | locus YJR043C, strain POL32, stronger effect = lower value 1.02 | locus YJR066W, strain TOR1, stronger effect = lower value 0.936 | locus YJR075W, strain HOC1, stronger effect = lower value 1.01 | locus YKL009W, strain mrt4, stronger effect = lower value 1.01 | locus YKL068W, stronger effect = lower value 1.01 | locus YKL085W, strain MDH1 (second series), stronger effect = lower value 1 | locus YKL085W, strain MDH1, stronger effect = lower value 1 | locus YKL160W, strain elf1, stronger effect = lower value 0.983 | locus YKL190W, strain CNB1, stronger effect = lower value 1.01 | locus YKR001C, strain vps1, stronger effect = lower value 1.05 | locus YKR026C, strain gcn3, stronger effect = lower value 0.991 | locus YKR091W, strain srl3, stronger effect = lower value 0.979 | locus YLL001W, strain dnm1, stronger effect = lower value 1.01 | locus YLL026W, stronger effect = lower value 0.977 | locus YLL041C, strain sdh2, stronger effect = lower value 0.981 | locus YLR027C, strain aat2, stronger effect = lower value 0.977 | locus YLR039C, strain RIC1, stronger effect = lower value 0.965 | locus YLR058C, strain SHM2, stronger effect = lower value 1.02 | locus YLR102C, strain apc9, stronger effect = lower value 1.01 | locus YLR113W, strain HOG1, stronger effect = lower value 1 | locus YLR221C, strain rsa3, stronger effect = lower value 0.968 | locus YLR258W, strain gsy2, stronger effect = lower value 0.973 | locus YLR262C, strain YPT6 (second series), stronger effect = lower value 0.978 | locus YLR262C, strain YPT6, stronger effect = lower value 1.02 | locus YLR268W, strain sec22, stronger effect = lower value 1 | locus YLR320W, strain mms22, stronger effect = lower value 0.949 | locus YLR330W, strain CHS5, stronger effect = lower value 1.01 | locus YLR342W, strain FKS1 (second series), stronger effect = lower value 1.02 | locus YLR342W, strain FKS1, stronger effect = lower value 0.977 | locus YLR357W, strain rsc2, stronger effect = lower value 0.972 | locus YLR370C, strain arc18, stronger effect = lower value 0.974 | locus YLR371W, strain rom2, stronger effect = lower value 1.02 | locus YLR384C, strain iki3, stronger effect = lower value 0.99 | locus YLR418C, strain cdc73, stronger effect = lower value 1.02 | locus YML016C, strain PPZ1, stronger effect = lower value 1.01 | locus YML032C, strain rad52, stronger effect = lower value 1.02 | locus YML120C, strain ndi1, stronger effect = lower value 0.977 | locus YML124C, strain tub3, stronger effect = lower value 1.01 | locus YMR058W, strain fet3, stronger effect = lower value 0.971 | locus YMR078C, strain ctf18, stronger effect = lower value 1.02 | locus YMR125W, strain sto1, stronger effect = lower value 0.931 | locus YMR129W, stronger effect = lower value 0.984 | locus YMR205C, strain PFK2, stronger effect = lower value 0.986 | locus YMR223W, strain ubp8, stronger effect = lower value 1.02 | locus YMR231W, strain pep5, stronger effect = lower value 0.987 | locus YMR263W, strain SAP30, stronger effect = lower value 1.01 | locus YMR307W, strain GAS1, stronger effect = lower value 0.988 | locus YNL067W, strain RPL9B, stronger effect = lower value 1.01 | locus YNL071W, strain lat1, stronger effect = lower value 0.982 | locus YNL128W, strain TEP1, stronger effect = lower value 1.02 | locus YNL153C, strain GIM3, stronger effect = lower value 1.01 | locus YNL183C, strain NPR1, stronger effect = lower value 0.952 | locus YNL209W, strain ssb2, stronger effect = lower value 0.968 | locus YNL233W, strain BNI4, stronger effect = lower value 1 | locus YNL250W, strain rad50, stronger effect = lower value 1.04 | locus YNL271C, strain bni1, stronger effect = lower value 1.02 | locus YNL298W, strain CLA4, stronger effect = lower value 1.05 | locus YNL307C, strain MCK1, stronger effect = lower value 1.02 | locus YNL322C, strain KRE1 (second series), stronger effect = lower value 0.956 | locus YNL322C, strain KRE1, stronger effect = lower value 1 | locus YNR049C, strain mso1, stronger effect = lower value 0.966 | locus YNR052C, strain pop2, stronger effect = lower value 1.01 | locus YOL012C, strain htz1 0.878 | locus YOL147C, strain pex11, stronger effect = lower value 1.02 | locus YOR001W, strain rrp6, stronger effect = lower value 0.957 | locus YOR061W, strain CKA2, stronger effect = lower value 1.01 | locus YOR069W, strain VPS5, stronger effect = lower value 1.01 | locus YOR070C, strain gyp1, stronger effect = lower value 0.977 | locus YOR080W, strain dia2, stronger effect = lower value 0.98 | locus YOR083W, strain WHI5, stronger effect = lower value 0.952 | locus YOR106W, strain vam3, stronger effect = lower value 0.993 | locus YOR136W, strain idh2, stronger effect = lower value 1.02 | locus YOR144C, strain elg1, stronger effect = lower value 1.02 | locus YOR184W, strain ser1, stronger effect = lower value 1.02 | locus YOR231W, strain MKK1, stronger effect = lower value 0.987 | locus YOR265W, strain rbl2, stronger effect = lower value 0.985 | locus YOR270C, strain vph1, stronger effect = lower value 0.922 | locus YOR290C, strain snf2, stronger effect = lower value 0.918 | locus YOR316C, strain cot1, stronger effect = lower value 1.01 | locus YPL051W, strain arl3, stronger effect = lower value 0.981 | locus YPL078C, strain atp4, stronger effect = lower value 0.974 | locus YPL106C, strain sse1, stronger effect = lower value 0.921 | locus YPL240C, strain hsp82, stronger effect = lower value 0.977 | locus YPL241C, strain CIN2, stronger effect = lower value 1.02 | locus YPL256C, strain CLN2, stronger effect = lower value 0.987 | locus YPR119W, strain clb2, stronger effect = lower value 1.02 | locus YPR141C, strain kar3, stronger effect = lower value 1.02 | locus YPR163C, strain tif3, stronger effect = lower value 1.02 | locus YPR167C, strain met16, stronger effect = lower value 1.01 | strain wtn01, stronger effect = lower value 1.01
